The campaign covered roughly 69,000 compounds. About 8,600 (12%) showed an effect of 50% or more. The list comes from a sample in which strong results are over-represented; it also holds similar structures and randomly drawn compounds.
The compounds below were run on Plasmodium berghei (assay: Screen against P. berghei liver stage (PbLuc), transformed with Luciferase, at 10uM). Details: tested at 10 uM.
Assay type: functional, HepG2

Going from `Cc1cc(-c2cnc(N3CCC(C(N)=O)CC3)nc2C(C)C)on1` to `Cc1cc(C(=O)N2CCc3nnc(N)cc3C2)c(C)n1C1CC1`, the INHIBITION falls from 77.1% to -15.8%.

Compared with `COc1ccc(Cl)cc1C(=O)N1CCCC(c2cc(C)[nH]n2)C1` (configuration not stated), `CNC(=O)c1ccc(C(=O)N2CCCC(n3nc(C)cc3C)C2)cn1` (configuration not stated) is lower in INHIBITION: -2.53% for the first, -11.9% for the second.

First: Cc1cc(C(=O)NC2CCC3(CCC(=O)N3CC3CC3)CC2)no1 (configuration not stated)
Second: CCCn1cc(C(=O)NC2CCN(CC(=O)NC3CC3)CC2)c(C)n1
The INHIBITION of the first is lower: -1.12% for the first, 39.4% for the second.

Compared with `N#CC1(NC(=O)c2ccc(-c3nc(C4CC4)n[nH]3)cc2)CCSC1` (configuration not stated), `Cc1cc(SCC(N)=O)nc(-c2ccc(F)cc2)n1` is lower in INHIBITION: 22% for the first, -6.18% for the second.

Compared with `COc1ccc(C(C#N)NC(=O)Cc2ccc(F)c(F)c2)c(OC)c1` (configuration not stated), `COc1ccc(-c2nc(C)cc(SCC(N)=O)n2)cc1` is higher in INHIBITION: 17.7% for the first, 85.5% for the second.

Compared with `CCc1noc(CN(CC)Cc2cc3ccc(F)cc3[nH]c2=O)n1`, `CC(=O)N(C)Cc1ccccc1NCc1c(C)noc1C` is higher in INHIBITION: -52.7% for the first, -16.1% for the second.

Compared with `CCCn1cc(C(=O)NCC(=O)NC2CC2)c(C)n1`, `CCCn1cc(C(=O)NCCC(=O)NC2CCCCC2)c(C)n1` is lower in INHIBITION: 60.3% for the first, -5.12% for the second.

Going from `CCC(=O)Nc1ccccc1Sc1nc(Br)nn1C` to `CCC(C)[C@H](N)c1nnc(SCC(=O)Nc2ccc(Br)cc2)o1` (some centres not stated), the INHIBITION rises from 3.31% to 41.1%.

First: Cc1ccnc(N2C[C@H]3CC[C@@H](C2)N(CC2CCC2)C3=O)n1
Second: CC(C)c1nnc(N2C[C@H]3CC[C@@H](C2)N(CC2CCC2)C3)s1
The INHIBITION of the first is lower: -4.35% for the first, 44.6% for the second.

Compared with `Cc1cc(SCC(N)=O)nc(-c2cccc(F)c2)n1`, `Cc1cc(C(=O)N2CCc3nnc(N)cc3C2)c(C)n1-c1ccccc1` is higher in INHIBITION: 3.58% for the first, 89.3% for the second.

Going from `CC(=O)N1C[C@H]2CC[C@@H](C1)N(S(=O)(=O)c1ccccc1Cl)C2` to `CS(=O)(=O)c1ccc(CN2C[C@@H]3CC[C@H]2CN(c2ncccn2)C3)cc1`, the INHIBITION rises from -7.2% to 74.1%.

Compared with `CCn1nc(C)cc1S(=O)(=O)N1CCC2(CCCN(C(C)C)C2=O)C1` (configuration not stated), `CCn1nccc1S(=O)(=O)N1CCC2(CCCN(C(C)C)C2=O)C1` (configuration not stated) is lower in INHIBITION: 58.6% for the first, 33% for the second.

First: CCCN1CCCC2(CCN(S(=O)(=O)c3cc(C)nn3CC)C2)C1=O (configuration not stated)
Second: CCn1c(C)cc(C(=O)N2CCc3nnc(N)cc3C2)c1C
The INHIBITION of the first is lower: 21.2% for the first, 68.8% for the second.

Going from `O=C(c1ccsc1)N1CCO[C@@H]2CN(Cc3ccco3)CC[C@@H]2C1` to `c1cnc(N2C[C@H]3CC[C@@H](C2)N(Cc2ccsc2)C3)nc1`, the INHIBITION falls from 44.8% to 15.7%.

Compared with `Cc1c(CNCC(C)Oc2cccnc2)c2ccccc2n1CC(N)=O` (configuration not stated), `Nc1cc2c(nn1)CCN(C(=O)c1cccnc1Oc1ccccc1)C2` is higher in INHIBITION: -36.6% for the first, -18.7% for the second.

Going from `Cc1cc(C(=O)N2CCc3nnc(N)cc3C2)c(C)n1-c1cccnc1` to `Nc1cc2c(nn1)CCN(C(=O)c1cccc3c1OCCO3)C2`, the INHIBITION rises from 11.8% to 44.2%.

First: Cc1ccc(CN(C(=O)NCC2CCCO2)C2CC2)o1 (configuration not stated)
Second: CC(=O)Nc1ccc(CN2C[C@@H]3CC[C@H]2CN(c2ncccn2)C3)cc1
The INHIBITION of the first is lower: -56.2% for the first, -8% for the second.

First: COCCc1noc(CNC2CCCC(C)(C)C2)n1 (configuration not stated)
Second: COc1ccc(CN2C[C@H]3CC[C@@H](C2)N(Cc2snnc2C)C3)cc1
The INHIBITION of the first is lower: 20.2% for the first, 73.5% for the second.

First: Cc1ccccc1CS(=O)(=O)c1nnc(C(C)NC(=O)OC(C)(C)C)o1 (configuration not stated)
Second: CC(=O)N(C)Cc1ccccc1NCc1c(C)cccc1C
The INHIBITION of the first is lower: 46.6% for the first, 50.2% for the second.

First: CC(=O)N(C)Cc1cccc(NC(=O)N(C)CCc2cccs2)c1
Second: CC(=O)N(C)Cc1ccccc1NC(=O)N(C)CCc1cccs1
The INHIBITION of the first is lower: -6.34% for the first, 52.3% for the second.

Going from `C=C(C)CN(CC)C(=O)Nc1ccccc1CN(C)C(C)=O` to `CC(=O)N(C)Cc1ccccc1NC(=O)c1ccccc1C`, the INHIBITION falls from 28.7% to -19.55%.

Compared with `O=C(c1ccccc1)N1CCS(=O)(=O)[C@@H]2CCNCC[C@@H]21`, `Cc1nnsc1CN1C[C@@H]2CC[C@H]1CN(Cc1ccccc1)C2` is higher in INHIBITION: 38.2% for the first, 46.4% for the second.

First: Cc1csc(N2CCCN(C(=O)c3ccoc3C)CC2)n1
Second: CC(=O)N1CC(=O)N(c2ccccc2)CC12CCN(Cc1ccoc1)C2 (configuration not stated)
The INHIBITION of the first is lower: 15.3% for the first, 38.3% for the second.

Going from `CCCN1C[C@@H]2CC[C@H]1CN(c1nnc(C(C)C)s1)C2` to `CC(C)c1nnc(N2C[C@H]3CC[C@@H](C2)N(Cc2ccccc2)C3)s1`, the INHIBITION rises from -11.9% to 87.2%.

Going from `Cc1nnsc1CN1C[C@H]2CC[C@@H](C1)N(Cc1ccccc1)C2` to `Cc1nnsc1CN1C[C@@H]2CC[C@H]1CN(Cc1ccccn1)C2`, the INHIBITION falls from 60% to -15.3%.

Going from `Cc1nnsc1CN1C[C@@H]2CC[C@H]1CN(Cc1ccc(F)cc1)C2` to `Cc1ncsc1CN1C[C@@H]2CC[C@H]1CN(Cc1ccccc1)C2`, the INHIBITION falls from 29.1% to 15.5%.

— ChEMBL document CHEMBL4513216, “Probing the Open Global Health Chemical Diversity Library for Multistage-Active Starting Points for Next-Generation Antimalarials” (ACS Infect Dis, 2020)
